# Test results: PubChem BioAssay AID504847 (National Center for Advancing Translational Sciences (NCATS), 2011)
# Several values for one entry are separate records, joined by “and”; a condition that tells them apart may be missing. Identical values can stand only once. The whole screen tested about 400,000 compounds, of which about 3,700 (0.93%) were called active. Inconclusive results (about 3%) are left out. The list comes from a sample in which actives are over-represented; it also holds similar structures and randomly drawn compounds. Some compounds were tested as several samples or in several runs, with calls that do not always agree. Unmarked numbers belong to inactive results. The call rests on the fitted dose curve; in most records, active means well fitted inhibition curve with a large enough effect; inconclusive means small, poorly fitted or top-dose-only effect, or another doubt; inactive means no such curve, though single readings can be large or run the other way.
# Molecular target: Vitamin D3 receptor (Homo sapiens) (UniProt P11473)
# Sequence (P11473 whole entry, looked up): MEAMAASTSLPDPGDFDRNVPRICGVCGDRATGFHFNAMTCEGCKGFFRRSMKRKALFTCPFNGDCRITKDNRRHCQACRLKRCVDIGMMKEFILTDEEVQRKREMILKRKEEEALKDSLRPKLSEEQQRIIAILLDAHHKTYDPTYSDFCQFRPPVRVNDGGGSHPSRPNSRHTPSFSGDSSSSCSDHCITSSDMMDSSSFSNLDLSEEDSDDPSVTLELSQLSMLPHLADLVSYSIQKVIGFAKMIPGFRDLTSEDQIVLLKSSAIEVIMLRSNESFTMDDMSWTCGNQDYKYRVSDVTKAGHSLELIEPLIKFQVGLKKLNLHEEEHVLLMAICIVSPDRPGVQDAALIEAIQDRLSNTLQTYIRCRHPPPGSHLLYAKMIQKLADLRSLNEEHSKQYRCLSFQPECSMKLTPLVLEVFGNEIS
# Assay: Inhibitors of the vitamin D receptor (VDR): qHTS
# Conditions: VDR-SRC2-3 peptide fluorescence polarization, 2 h; max response, negative = inhibition: hits give low values
# Excerpt: The vitamin D receptor (VDR) is a ligand-activated transcription factor and is partially responsible for the regulation of the endocrine system. This includes the transcriptional regulation of genes involved in the production of the parathyroid hormone (PTH) and the regulation of the blood calcium level. High levels of PHT can cause hypercalcemia in the case of primary and tertiary hyperparathyroidism. The VDR-mediated gene regulation, activated by its ligand 1,25-dihydroxyvitamin D3 (1,25-(OH)2D3), is governed by the recruitment of coactivators. Our hypothesis is that small molecules, with the ability to inhibit the interaction between VDR and certain coactivators, are able to selectively modulate VDR-mediated transcription. Our long term objective is the application these VDR-coactivator inhibitors to study the role of VDR-coactivator binding for specific VDR regulated genes. Ultimately, these molecules can be developed into new treatments for hypercalcemic hyperparathyroidism. No small molecule or non-peptide inhibitors are known for the VDR-coactivator interaction.
# In a collaboration between the University of Wisconsin, Milwaukee and the NIH Chemical Genomics Center (NCGC) a HTS-compatible enzymatic assay was developed. The assay uses fluorescence polarization as its read-out to measure the inhibition between VDR and coregulator peptide SRC2-3 exerted by small molecules. This assay was used to screen the NIH Molecular Libraries Small Molecule Repository (MLSMR).
# NIH Chemical Genomics Center [NCGC]
# NIH Molecular Libraries Probe Centers Network [MLPCN]
# Assay Submitter (PI): Alexander Arnold, University of Wilwaukee
# Both solutions are kept at 4 deg C and protected from light and dispensed using a Kalypsys dispenser. Then 23nl of compounds and controls are added with Kalypsys pintool. […] Plate is centrifuged at 1000 RPM for 15 seconds to remove any residual bubbles. The plate is then incubate at ambient room temperature for 2 hours.
# On the % scale 0 is the no-effect control and ±100 the full control effect; potency means the concentration at half of the fitted maximal effect.
SMILES,Potency,"max response, negative = inhibition"
COc1ccc2c3c1OC1CC(O)C=C[C@@]31CCN(C)C2 (stereo partly specified),,-3.65%
CCC(=O)c1ccc(OCC(=O)N2CCN(CC(=O)Nc3ccc(C)cc3)CC2)cc1,,0.567%
COc1cc(Cn2c(N)c(C(=O)NCc3ccco3)c3nc4ccccc4nc32)cc(OC)c1OC,79.4 µM (active),
Cc1ccnc(-n2c(C)cc(/C=C3\C(=O)NC(=S)N(C)C3=O)c2C)c1,39.8 µM (active),
Cc1ncsc1CCCl,,-5.72% and -13.2% and 18.1%
C=CCSSCC=C,20 µM (active),
C/C(=C\C=C/[C@@H](C)C(=O)O)[C@H]1CN[C@H](C(=O)O)[C@@H]1CC(=O)O,,-9.05%
CNC(C)[C@@H](O)c1ccccc1 (stereo partly specified),,2.28%
CCOC(=O)c1ncn2c1[C@@H]1CCCN1C(=O)c1cc(OC)ccc1-2,,-6.26%
Nc1ccc(-c2ccc(N)c(N)c2)cc1N,,7.8%
CC(=O)OC1C2CCC3C1(CC(O)[C@@]1(O)[C@@H](CC(O)C1(C)C)[C@]3(C)O)C[C@@]2(C)O (stereo partly specified),,0.185%
C[C@]12CC[C@H](O)C[C@@H]1CC[C@H]1[C@H]2CC[C@]2(C)C(=O)CC[C@@H]12,,-9.44% and 0.624% and 3.94%
CO[C@@H]1C[C@@H](C[C@H]2CC[C@H](C)[C@@H]([C@@H](C)C(=O)O)O2)O[C@]2(O[C@](C)([C@H]3CC[C@@](C)(C4OC([C@H]5O[C@@](O)(CO)[C@H](C)C[C@@H]5C)C[C@@H]4C)O3)C[C@H]2C)[C@@H]1C (stereo partly specified),,10.2%
COc1ccc2[nH]cc(CCNCc3ccc(Br)cc3)c2c1,,5.83%
CN[C@@H]1C[C@H]2O[C@@](C)([C@@H]1OC)n1c3ccccc3c3c4c(c5c6ccccc6n2c5c31)C(=O)NC4,,1.57% and -1.64%
COc1ccc(CN2C(=O)NC(=O)/C(=C\c3ccc(OC)c(OC)c3OC)C2=O)cc1,70.8 µM (active),
C[C@]12O[C@H](C[C@@]1(O)C(=O)O)n1c3ccccc3c3c4c(c5c6ccccc6n2c5c31)CNC4=O,,0.321%
CCN1C[C@]2(C)CC[C@H](O)[C@@]34[C@@H]5CC6[C@@H](OC)C[C@@](O)([C@@H]5[C@@H]6O)[C@H](C[C@@H]23)[C@H]14,,0.208%
Clc1ccc([C@@H]2C[C@H]3CC[C@@H]2N3)cn1,,3.4%
C[C@@]12CCC3C(CC[C@@H]4CC(O)CC[C@@]34C)C1CCC2O (stereo partly specified),,-4.26%
COc1ccc(C2Oc3c(I)c(OC)cc(OC)c3CC2O)cc1OC (stereo unspecified),,-4.29%
NC[C@H](O)c1ccc(O)cc1,,6.55%
C=CCN1CCC2(C)c3cc(O)ccc3CC1[C@@H]2C (stereo partly specified),,1.58%

SMILES,Potency,"max response, negative = inhibition"
CCC(C)C(=O)O[C@@H]1C[C@@]2(C)C(c3ccoc3)OC(=O)CC23OC2(C)O[C@@]14[C@@]1(C)C(CC(=O)OC)C5(C)CC1(O)C(O)(C5OC(=O)C1(C)OC1C)C(OC(C)=O)[C@@]34O2 (stereo partly specified),,-0.0436%
C[C@@H]1C[C@@H]2O[C@H]2/C=C\C=C\C(=O)Cc2c(Cl)c(O)cc(O)c2C(=O)O1,,-4.25%
NS(=O)(=O)c1ccc(CCNC(=O)c2ccc(Cl)c(S(=O)(=O)N3CCCCCC3)c2)cc1,,6.51%
CCN1C[C@]2(COC)C(O)C[C@H](OC)[C@@]34C5C[C@]6(O)C(OC)C(O)[C@](OC(C)=O)(C5C6OC(=O)c5ccccc5)C(C(OC)C23)C14 (stereo partly specified),,4.87%
C1CC[C@H]([C@@]23C[C@H](C[C@H]4CCCN[C@H]42)[C@@H]2CCCCN2C3)NC1,,1.42%
CC(C)(Cc1c[nH]c2ccc(Cl)cc12)NCCOc1ccccc1OCC1CC1,,-1.04% and 2.67%
CC[N+](C)(CC)CCC[n+]1c(-c2ccccc2)c2cc(N)ccc2c2ccc(N)cc21,8.91 µM (active),
CN1CCCC(=C(c2cccs2)c2cccs2)C1,,3.88%
COC1=C[C@]23CCCN2CCc2cc4c(cc2[C@@H]3[C@@H]1O)OCO4,,-4.23%
CN1C2CC3CC1C(O3)C2O (stereo unspecified),,-5.48%
O=P1(Oc2ccccc2)CC(O)C(O)C(COCc2ccccc2)O1 (stereo unspecified),,-0.629%
C=CCN1C(=O)NC(=O)/C(=C/c2ccc(OCC(=O)Nc3ccc(C)cc3)cc2)C1=O,70.8 µM (active),
Cc1cccc(Cn2cccc(C(=O)Nc3ccc4c(c3)OCCO4)c2=O)c1,,10.5%
CCCCC/C=C\C/C=C\C/C=C\C=C\[C@H](CCCC(=O)O)OO,,7.28% and 4.32%
Cc1cccc2c3c(ccc12)C1=C(C(=O)C3=O)C(C)CO1 (stereo unspecified),5.62 µM (active),
CN(C)C[C@H]1CCCC[C@]1(O)c1cccc(O)c1,,1.62%
CC(=O)NBr,,-2.36%
CCOC(=O)C(O)(c1ccc(NC(=O)c2ccco2)c(OC)c1)C(F)(F)F (stereo unspecified),,9.73%
Cc1cc(C=C2C(=O)NC(=O)NC2=O)c(C)n1-c1ccncc1,,-27.9%
N#Cc1c(Cl)c(Cl)c(Cl)c(C#N)c1Cl,0.794 µM (active),
COC(=O)N1C(c2ccccc2)C1c1ccccc1 (stereo unspecified),,8.84%
C=CCN1CCC23c4c5ccc(O)c4O[C@H]2C(=O)CC[C@@]3(O)C1C5 (stereo partly specified),,-0.103% and 4.39%
O=C1CCc2cccc3c2N1CC3,,-0.897%

SMILES,Potency,"max response, negative = inhibition"
N[C@H](Cc1o[nH]c(=O)c1Cl)C(=O)O,,3.74%
CCNC[C@H](O)c1cccc(O)c1,,-1.81%
CC(=O)OC1C2(CC3N4C(=O)C5(CO)SSC4(CC31O)C(=O)N5C)OC(C)C(C)(C)C2=O (stereo unspecified),39.8 µM (active),
Cc1ccc(-n2c(/C=C/c3cccc(C(F)(F)F)c3)nc3ccccc3c2=O)cc1,,9.47%
Cc1cccc([C@H](C)c2cnc[nH]2)c1C,,7.28%
O=C(O)CCn1cc(C=C2C(=O)NC(=S)NC2=O)c(-c2cccc(Br)c2)n1,25.1 µM (active),
COC([CH2][Hg])CNC(=O)c1ccccc1OCC(=O)O (stereo unspecified),5.62 µM (active),
C[C@H]1CC[C@@]2(NC1)O[C@@H]1C[C@H]3[C@@H]4CC=C5C[C@@H](O)CC[C@]5(C)[C@@H]4CC[C@]3(C)[C@@H]1[C@@H]2C,,-0.658%
N#CC(C#N)=Cc1cc(O)c(O)c([N+](=O)[O-])c1,44.7 µM (active),
COc1cc2c(cc1OC)[C@@H]1C(=O)c3ccc(O)c(CC=C(C)C)c3OC1CO2 (stereo partly specified),,10.7%
c1ccc(CCCCN2CCC(c3ccccc3)CC2)cc1,,6.23% and 8.72%
CC[C@@H]1CN2CC[C@@H]1C[C@H]2[C@H](O)c1ccnc2ccc(OC)cc12,,3.71%
Cc1nnc(NC(=O)c2cccn(Cc3cccc(F)c3)c2=O)s1,,12.7%
O=C(Nc1cccc(F)c1)N1CC[C@@]2(CCCN(C(=O)Oc3ccccc3)C2)C1,,2.93%
Cc1ccc2c(c1)=C/C(=C\c1c(O)[nH]c(=O)[nH]c1=O)C(=O)N=2,89.1 µM (active),
COC(=O)C1=C(c2ccccc2)C[C@@H]2CC[C@H]1N2C(=O)NCc1ccco1,,-7.95%
CCCCC/C=C\C/C=C\C/C=C\CCCCCCC(=O)NCCO,,-6.07% and 11.4% and 0.788%
O=C(O)c1cc[c]([Sb](=[O])([OH])[OH])cc1[N+](=O)[O-],,-21.9%
CCCCC/C=C\C/C=C\C/C=C\C/C=C\CCCCCC(=O)NCCO,35.5 µM (active),17.7% and -2.94% and 0.308%
c1csc(CN2CC3(CCNCC3)C2)n1,,2.29%
CCCCCCCCc1[se]c2ccccc2c1Br,,0.449%
c1csc(CN2CCCC3(CCNCC3)C2)n1,,-8.79%
O=C1NC(=O)N(c2ccccc2)C(=O)/C1=C/c1ccc([N+](=O)[O-])s1,50.1 µM (active),

SMILES,Potency,"max response, negative = inhibition"
CC(=O)[O][Sn]([c]1ccccc1)([c]1ccccc1)[c]1ccccc1,2.24 µM (active),
CCCCCCCCCCCCN=C(N)N,,6.41%
Fc1ccc(C(OCCN2CCN(C/C=C\c3ccccc3)CC2)c2ccc(F)cc2)cc1,,-15.8%
c1ccc2c(c1)[I+]c1ccccc1-2,,-6.32%
CC(=O)c1c(O)c(C)c(O)c(Cc2c(O)c3c(c(C(=O)/C=C/c4ccccc4)c2O)OC(C)(C)C=C3)c1O,14.1 µM (active) and 8.91 µM (active) and 39.8 µM (active),
CCN1C[C@@]2(COC)CC[C@H](OC)[C@]34[C@@H]1[C@]1(OCO[C@@]15C[C@@H](OC)C1C[C@H]3[C@H]5[C@@H]1OC)[C@H](O)[C@@H]24,,1.56%
O=c1[nH]c(O)c(C=Nc2cc(F)cc(F)c2)c(=O)[nH]1,,-6.29%
Cc1ccc(NC(=O)N(Cc2ccc3c(c2)OCO3)C2CCN(Cc3ccccc3)CC2)cc1F,,4.08%
CO[C@H]1[C@@H](O)[C@@H](C)O[C@H](O[C@H]2[C@H](Oc3cccc4c(O)c5c(=O)oc6ccc(C)c7c(=O)oc(c34)c5c67)O[C@H](C)[C@H](O)[C@@H]2O)[C@@H]1O,,14.9%
CC(=O)c1c(O)c(C)c(O)c(Cc2c(O)c3c(c(C(=O)/C=C\c4ccccc4)c2O)OC(C)(C)C=C3)c1O,35.5 µM (active),
CC(C)(c1ccc(OC[C@@H]2CO2)cc1)c1ccc(OC[C@H]2CO2)cc1,,4.79%
CC(C)(O)c1[se]c2ccccc2c1I,,-15.8%
CCC1(c2ccccc2)C(=O)NC(=O)N(C)C1=O (stereo unspecified),,3.76%
C[C@@H]1C[C@H]2CC[C@H](O2)[C@H](C)C(=O)O[C@@H](C)C[C@@H]2CC[C@@H](O2)[C@@H](C)C(=O)O[C@H](C)C[C@H]2CC[C@H](O2)[C@H](C)C(=O)O[C@@H](C)C[C@@H]2CC[C@@H](O2)[C@@H](C)C(=O)O1,,8%
COC(=O)c1ccc2[se]c(CC3CCCCC3)c(I)c2c1,,3.86%
CC[N+]1(CCOC(=O)C(O)(c2ccccc2)c2ccccc2)CCCCC1,,4.12%
CCCCCCCCCCCCCC(=O)O[C@@H]1[C@@H](C)[C@@]2(O)[C@@H](C=C(CO)C[C@]3(O)C(=O)C(C)=C[C@@H]23)[C@@H]2C(C)(C)[C@]12OC(C)=O,,3.48%
C=CCN(CC=C)C(=O)Nc1ccc(OCC)cc1,,-2.13%
C[C@@]12CC[C@H]3[C@@H](CC[C@]4(O)C[C@H](O)CC[C@@]34C=O)[C@]1(O)CC[C@@H]2C1=CC(=O)OC1,,6.85%
COc1ccc2c3c1O[C@H]1C[C@@H](O)C=C[C@@]31CCN(C)C2,,4.74% and -11.8%
COc1ccccc1-c1[se]c2ccccc2c1I,,-10.1%
